Assay results from PubChem BioAssay (Tox21).
Inconclusive results are not listed. The source made the active and inactive calls. Unless noted, the call rests on the fitted dose curve; in most records, active means well fitted curve in the direction sought with a large enough effect in the repeat runs; inconclusive means weak or mixed curves; inactive means no such curve, though single readings can be large; an effect the other way counts as inactive or inconclusive.

Columns and labels:
[1] = qHTS assay to test for compound auto fluorescence at 535 nm (green) in HEK293 cells (AID 720680)
[2] = qHTS assay to test for compound auto fluorescence at 460 nm (blue) in HEK293 cell free culture (AID 720681)
Method in brief: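 Compounds were added to cell-free DMEM with 10% FBS and fluorescence read directly. The blue channel used 405 nm excitation and 460 nm emission, with triamterene as the reference fluorophore.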

[3] = qHTS assay to test for compound auto fluorescence at 535 nm (green) in HEK293 cell free culture (AID 720682)
Method in brief: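 Green-channel intensity (Ex/Em 485/535 nm) was recorded from compound-treated wells containing only DMEM with 10% FBS. Fluorescein provided the equivalency standard.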

[4] = qHTS assay to test for compound auto fluorescence at 590 nm (red) in HEK293 cell free culture (AID 720683)
Method in brief: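 Cell-free wells of DMEM with 10% FBS received compound, and intrinsic fluorescence was read at excitation/emission 540/590 nm. Values expressed as equivalence to Rose Bengal sodium.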

[5] = qHTS assay to test for compound auto fluorescence at 590 nm (red) in HepG2 cell free culture (AID 720684)
Method in brief: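 Rose Bengal sodium served as the reference for red signal. Test compounds were dispensed into serum-containing MEM (10% FBS) without cells, and plates were read at 540/590 nm.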

[6] = qHTS assay to test for compound auto fluorescence at 460 nm (blue) in HepG2 cell free culture (AID 720685)
Method in brief: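 Cell-free plates of MEM plus 10% FBS received 23 nL compound or DMSO vehicle; blue-channel (405/460 nm) intensity scored against triamterene as reference fluorophore.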

[7] = qHTS assay to test for compound auto fluorescence at 535 nm (green) in HepG2 cell free culture (AID 720686)
[8] = qHTS assay to test for compound auto fluorescence at 460 nm (blue) in HepG2 cells (AID 720687)
Method in brief: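 HepG2 cells in MEM with 10% FBS, attached overnight at 37 C, were exposed to compound or DMSO for 1 hr at 37 C, 5% CO2. Blue fluorescence was read at 405/460 nm, with triamterene as reference fluorophore.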

[9] = molecular target: Glucocorticoid receptor (Homo sapiens) (UniProt P04150); assay: qHTS assay to identify small molecule agonists of the glucocorticoid receptor (GR) signaling pathway (AID 720691; active means well fitted activation curve with a large enough effect in the signal ratio in the repeat runs, not every such curve was filed as active; the % refers to the signal ratio)
Sequence of Glucocorticoid receptor (Homo sapiens) (P04150 whole entry, looked up): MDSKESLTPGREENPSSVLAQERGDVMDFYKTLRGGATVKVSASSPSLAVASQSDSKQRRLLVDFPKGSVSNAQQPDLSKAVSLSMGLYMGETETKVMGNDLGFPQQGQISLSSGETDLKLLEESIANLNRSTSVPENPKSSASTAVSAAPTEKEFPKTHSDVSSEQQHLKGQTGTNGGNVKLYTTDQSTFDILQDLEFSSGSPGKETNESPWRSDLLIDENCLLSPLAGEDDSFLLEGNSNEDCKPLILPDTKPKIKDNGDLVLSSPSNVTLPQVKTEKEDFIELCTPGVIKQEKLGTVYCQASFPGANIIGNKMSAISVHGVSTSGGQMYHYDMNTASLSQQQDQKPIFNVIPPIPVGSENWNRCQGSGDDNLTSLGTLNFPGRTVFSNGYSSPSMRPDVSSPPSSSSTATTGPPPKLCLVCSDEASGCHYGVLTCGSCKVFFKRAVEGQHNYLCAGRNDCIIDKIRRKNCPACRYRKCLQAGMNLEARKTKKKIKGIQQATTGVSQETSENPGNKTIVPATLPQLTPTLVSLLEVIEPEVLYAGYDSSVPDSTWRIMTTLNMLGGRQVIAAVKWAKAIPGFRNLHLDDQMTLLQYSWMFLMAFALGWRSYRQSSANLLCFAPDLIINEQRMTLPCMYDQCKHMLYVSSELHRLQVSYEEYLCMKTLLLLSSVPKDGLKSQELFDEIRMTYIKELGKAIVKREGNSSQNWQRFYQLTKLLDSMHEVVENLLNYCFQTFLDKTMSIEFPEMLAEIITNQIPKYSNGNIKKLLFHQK
Method in brief: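 Measures GR pathway activation through a GRE-beta-lactamase reporter stably integrated in HeLa cells, with 18 h compound treatment at 37 C and fluorescence detection using a FRET substrate.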

[10] = qHTS assay to identify small molecule antagonists of the glucocorticoid receptor (GR) signaling pathway - cell viability counter screen (AID 720693); further: nearly all actives have a fitted effect of over 55% in size
[11] = qHTS assay for identifying genotoxic compounds that show differential cytotoxicity against isogenic chicken DT40 cell lines with known DNA damage response pathways - wild type cell line (AID 743012); further: nearly all actives have a fitted effect of over 60% in size
Method in brief: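 Endpoint: CellTiter-Glo luminescence, 30 min RT. Cells: wild type DT40, 300/well. Exposure: compounds in DMSO, 40 h, 37 C/5% CO2, after ~0.5 h pre-incubation.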

[12] = qHTS assay for identifying genotoxic compounds that show differential cytotoxicity against isogenic chicken DT40 cell lines with known DNA damage response pathways - Rev3 mutant cell line (AID 743014); further: nearly all actives have a fitted effect of over 55% in size
[13] = qHTS assay to identify small molecule antagonists of the androgen receptor (AR) signaling pathway - cell viability counter screen (AID 743033; further: nearly all actives have a fitted effect of over 45% in size)
[14] = qHTS assay to identify small molecule antagonists of the androgen receptor (AR) signaling pathway using the MDA cell line - cell viability counter screen (AID 743041; further: nearly all actives have a fitted effect of over 45% in size)
Method in brief: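 Cytotoxicity counter screen: MDA-kb2 AR-luc cells, compound + R1881, 16 h, 37C, 0% CO2; CellTiter-Fluor added at 15.5 h, fluorescence read after 30 min.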

[15] = molecular target: Glucocorticoid receptor (Homo sapiens) (UniProt P04150); assay: qHTS assay to identify small molecule antagonists of the glucocorticoid receptor (GR) signaling pathway (AID 720692; active means well fitted inhibition curve with a large enough effect in the signal ratio in the repeat runs, not every such curve was filed as active; the % refers to the signal ratio)
Method in brief: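 Tox21 10K library screened in concentration-response for blockade of dexamethasone (5 nM final)-induced GRE-bla reporter activity in HeLa cells; 18 h treatment, fluorescence read.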

[16] = qHTS assay for identifying genotoxic compounds that show differential cytotoxicity against isogenic chicken DT40 cell lines with known DNA damage response pathways - Rad54/Ku70 mutant cell line (AID 743015); further: nearly all actives have a fitted effect of over 60% in size
[17] = molecular target: Androgen receptor (Homo sapiens) (UniProt P10275); assay: qHTS assay to identify small molecule antagonists of the androgen receptor (AR) signaling pathway (AID 743035; active means well fitted inhibition curve with a large enough effect in the signal ratio in the repeat runs, not every such curve was filed as active; the % refers to the signal ratio)
Sequence of Androgen receptor (Homo sapiens) (P10275 whole entry, looked up): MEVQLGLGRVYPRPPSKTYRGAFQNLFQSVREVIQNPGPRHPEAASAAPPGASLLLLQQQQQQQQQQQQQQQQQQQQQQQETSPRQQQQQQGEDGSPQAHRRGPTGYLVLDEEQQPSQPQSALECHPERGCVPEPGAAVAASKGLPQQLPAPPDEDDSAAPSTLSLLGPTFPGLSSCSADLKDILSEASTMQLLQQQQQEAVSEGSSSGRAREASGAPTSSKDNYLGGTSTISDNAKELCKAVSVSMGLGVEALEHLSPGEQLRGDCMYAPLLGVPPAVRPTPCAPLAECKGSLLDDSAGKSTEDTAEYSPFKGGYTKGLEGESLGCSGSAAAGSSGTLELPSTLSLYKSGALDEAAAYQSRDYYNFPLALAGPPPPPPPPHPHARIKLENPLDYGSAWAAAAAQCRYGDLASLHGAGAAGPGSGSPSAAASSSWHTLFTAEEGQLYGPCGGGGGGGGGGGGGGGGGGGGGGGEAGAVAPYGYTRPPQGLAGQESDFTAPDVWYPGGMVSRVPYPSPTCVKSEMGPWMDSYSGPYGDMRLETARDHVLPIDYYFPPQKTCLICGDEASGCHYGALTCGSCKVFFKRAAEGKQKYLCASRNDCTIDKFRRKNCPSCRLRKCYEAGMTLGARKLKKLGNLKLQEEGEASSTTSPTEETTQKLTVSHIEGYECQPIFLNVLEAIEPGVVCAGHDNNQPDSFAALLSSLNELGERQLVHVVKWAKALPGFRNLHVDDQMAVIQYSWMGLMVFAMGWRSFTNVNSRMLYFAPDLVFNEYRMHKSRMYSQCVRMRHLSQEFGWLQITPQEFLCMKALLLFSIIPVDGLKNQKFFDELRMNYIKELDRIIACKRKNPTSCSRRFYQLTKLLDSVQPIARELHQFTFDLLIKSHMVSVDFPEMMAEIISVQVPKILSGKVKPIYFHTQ
Method in brief: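 R1881 agonist challenge of a HEK293 UAS-beta-lactamase AR reporter line in the presence of compound (16 h, 37C); signal taken as FRET fluorescence after 2 h with LiveBLAzer B/G substrate at room temperature.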

[18] = molecular target: Androgen receptor (Homo sapiens) (UniProt P10275); assay: qHTS assay to identify small molecule agonists of the androgen receptor (AR) signaling pathway (AID 743036; active means well fitted activation curve with a large enough effect in the signal ratio in the repeat runs, with a control signal flat, not every such curve was filed as active; the % refers to the signal ratio)
Method in brief: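 Cell-based FRET reporter assay: HEK293 line with a UAS-beta-lactamase construct, compounds added in DMSO, 16 h exposure at 37C, then 2 h substrate step at room temperature and fluorescence intensity read.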

[19] = molecular target: Androgen receptor (Homo sapiens) (UniProt P10275); assay: qHTS assay to identify small molecule agonists of the androgen receptor (AR) signaling pathway using the MDA cell line (AID 743040; further: nearly all actives have a fitted effect of over 20% in size)
Method in brief: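 Luciferase read-out, ONE-Glo, 30 min RT. Cells: MDA-kb2 AR-luc, MMTV promoter with AR and GR response elements. Compound exposure 16 h, 37C, 0% CO2, after 5 h pre-incubation. qHTS agonist mode.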

[20] = molecular target: Androgen receptor (Homo sapiens) (UniProt P10275); assay: qHTS assay to identify small molecule antagonists of the androgen receptor (AR) signaling pathway using the MDA cell line (AID 743042; further: nearly all actives have a fitted effect of over 55% in size)
Method in brief: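 MDA-kb2 breast carcinoma cells carrying MMTV-luciferase (AR/GR responsive) were co-treated with compounds and the agonist R1881 for 16 h at 37C. Inhibition read as ONE-Glo luminescence; CellTiter-Fluor fluorescence measured in parallel for cytotoxicity.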
On the % scale 0 is the no-effect control and ±100 the full control effect.

COc1ccc(S(=O)(=O)N2c3ccc(Cl)cc3[C@@](O)(c3ccccc3Cl)[C@H]2C(=O)N2CCC[C@@H]2C(N)=O)cc1OC
inactive: outcome [1] | outcome [2] | outcome [3] | outcome [4] | outcome [5] | outcome [6] | outcome [7] | outcome [8] | Potency [9] | outcome [10] | Potency [11] | Potency [12] | Potency [13] | Potency [14]

Nc1cccc(O)c1
inactive: outcome [1] | outcome [2] | outcome [3] | outcome [4] | outcome [5] | outcome [6] | outcome [7] | outcome [8] | Potency [9] | outcome [15] | Potency [11] | Potency [12] | Potency [13] | Potency [14]

O=C(O)c1cc(Br)c(O)c(Br)c1
inactive: outcome [1] | outcome [2] | outcome [3] | outcome [4] | outcome [5] | outcome [6] | outcome [7] | outcome [8] | Potency [9] | outcome [15] | outcome [10] | Potency [16] | Potency [13] | Potency [17] | outcome [18] | outcome [19] | Potency [14] | Potency [20]

CCN(C)C(=O)Oc1cccc([C@H](C)N(C)C)c1
inactive: outcome [1] | outcome [2] | outcome [3] | outcome [4] | outcome [5] | outcome [6] | outcome [7] | outcome [8] | Potency [9] | outcome [15] | Potency [11] | Potency [12] | Potency [16] | Potency [13] | Potency [17] | outcome [18] | outcome [19] | Potency [14] | Potency [20]

COc1cc(C(=S)N2CCOCC2)cc(OC)c1OC
inactive: outcome [1] | outcome [2] | outcome [3] | outcome [4] | outcome [5] | outcome [6] | outcome [7] | outcome [8] | Potency [9] | outcome [15] | Potency [11] | Potency [13] | Potency [14]

CCCCCCCCCC(C)=O
inactive: outcome [1] | outcome [2] | outcome [3] | outcome [4] | outcome [5] | outcome [6] | outcome [7] | outcome [8] | Potency [9] | outcome [15] | Potency [11] | Potency [12] | Potency [16] | Potency [13] | Potency [17] | outcome [18] | outcome [19] | Potency [14] | Potency [20]

O=Cc1ccc(Cl)c(Cl)c1
inactive: outcome [1] | outcome [2] | outcome [3] | outcome [4] | outcome [5] | outcome [6] | outcome [7] | outcome [8] | Potency [9] | outcome [15] | Potency [11] | Potency [16] | Potency [13]

CCCCN
inactive: outcome [1] | outcome [2] | outcome [3] | outcome [4] | outcome [5] | outcome [6] | outcome [7] | outcome [8] | Potency [9] | outcome [15] | Potency [11] | Potency [16] | Potency [14]

CCN(CC)CC(=O)Nc1c(C)cccc1C
inactive: outcome [1] | outcome [2] | outcome [3] | outcome [4] | outcome [5] | outcome [6] | outcome [7] | outcome [8] | Potency [9] | outcome [15] | outcome [10] | Potency [16] | outcome [18] | outcome [19] | Potency [14] | Potency [20]

Cc1c(I)c(=O)n(-c2ccccc2)n1C
inactive: outcome [1] | outcome [2] | outcome [3] | outcome [4] | outcome [5] | outcome [6] | outcome [7] | outcome [8] | Potency [9] | outcome [10] | Potency [11] | Potency [12] | Potency [16] | Potency [13] | Potency [14]

CC(=O)/C=C/C1C(C)=CCC(C)C1(C)C (stereo not drawn)
inactive: outcome [1] | outcome [2] | outcome [3] | outcome [4] | outcome [5] | outcome [6] | outcome [7] | outcome [8] | Potency [9] | outcome [15] | outcome [10] | Potency [13] | Potency [14]

Cc1cc(C(C)(C)C)c(O)c(C)c1CC1=NCCN1
inactive: outcome [1] | outcome [2] | outcome [3] | outcome [4] | outcome [5] | outcome [6] | outcome [7] | outcome [8] | Potency [9] | outcome [15] | outcome [10] | Potency [12] | Potency [17] | outcome [18] | outcome [19] | Potency [14] | Potency [20]

CC(C)CC(=O)O
inactive: outcome [1] | outcome [2] | outcome [3] | outcome [4] | outcome [5] | outcome [6] | outcome [7] | outcome [8] | Potency [9] | outcome [15] | Potency [13] | Potency [14]

O=C(NCC(O)CO)c1c(I)c(C(=O)NCC(O)CO)c(I)c(N(CCO)C(=O)CO)c1I (stereo not drawn)
inactive: fluorescence, % of fluorescein [1] -0.0067% [at 18.6 µM] | fluorescence, % of fluorescent control [2] -0.0567% [at 18.6 µM] | activity change [3] -0.0517% [at 18.6 µM] | fluorescence, % of fluorescent control [4] 0.453% [at 18.6 µM] | fluorescence, % of Rose Bengal [5] 0.343% [at 18.6 µM] | fluorescence, % of fluorescent control [6] -0.1% [at 18.6 µM] | fluorescence, % of fluorescein control [7] -0.0658% [at 18.6 µM] | fluorescence, % of fluorescent control [8] -0.0045% [at 18.6 µM] | Potency [9] | outcome [10] | Potency [11] | Potency [12] | Potency [16] | Potency [13]

CC(C)CCCCOC(=O)c1ccccc1C(=O)OCCCCC(C)C
inactive: outcome [1] | outcome [2] | outcome [3] | outcome [4] | outcome [5] | outcome [6] | outcome [7] | outcome [8] | Potency [9] | outcome [10] | Potency [11] | Potency [12] | Potency [16] | Potency [13] | Potency [14]

N[C@@H](CCC(=O)N[C@@H](CS)C(=O)NCC(=O)O)C(=O)O
inactive: outcome [1] | outcome [2] | outcome [3] | outcome [4] | outcome [5] | outcome [6] | outcome [7] | outcome [8] | outcome [10] | Potency [11] | Potency [12] | Potency [16] | Potency [13]
